Data reported in PubChem BioAssay (EPA / NIEHS).
The source made the active and inactive calls. The calls were made as follows: active = hit-call score of the fitted dose curve at least 0.9, where 1 is the maximum; inactive = score below 0.9.

Legend:
Conditions in all cases: mRNA level, 48 h; actives raise or lower the signal
[1] = read-out: 3-Hydroxy-3-Methylglutaryl-CoA Synthase 2 (HMGCS2), HMGCS2 (gene 3158); assay: LTEA_HepaRG_HMGCS2: Life Technologies and Expression Analysis (LTEA) Assay for 3-Hydroxy-3-Methylglutaryl-CoA Synthase 2 (HMGCS2) using HepaRG (AID 2283504)
How it was run: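 Differentiated human HepaRG cells were exposed in duplicate for 48 h in serum-free induction medium to eight concentrations (top 100 uM, half-log steps, 0.5% DMSO). HMGCS2 mRNA was quantified by TaqMan qRT-PCR, normalised to ACTB, GAPDH and POLR2A, then fitted bidirectionally against DMSO.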

[2] = read-out: Insulin Like Growth Factor 1 (IGF1), IGF1 (gene 3479); assay: LTEA_HepaRG_IGF1: Life Technologies and Expression Analysis (LTEA) Assay for Insulin Like Growth Factor 1 (IGF1) using HepaRG (AID 2283506)
How it was run: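 Differentiated human HepaRG cells were dosed for 48 h in serum-free induction medium with 0.5% DMSO, eight half-log concentrations up to 100 uM, in duplicate. IGF1 mRNA was quantified by qRT-PCR normalized to ACTB, GAPDH, POLR2A; bidirectional fitting versus DMSO.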

[3] = read-out: Intercellular Adhesion Molecule 1 (ICAM1), ICAM1 (gene 3383); assay: LTEA_HepaRG_ICAM1: Life Technologies and Expression Analysis (LTEA) Assay for Intercellular Adhesion Molecule 1 (ICAM1) using HepaRG (AID 2283507)
How it was run: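 Differentiated HepaRG cells in serum-free induction medium were exposed in duplicate for 48 h to eight half-log concentrations up to 100 uM in 0.5% DMSO. Transcript levels were measured by qRT-PCR normalized to ACTB, GAPDH and POLR2A; bidirectional fits relative to DMSO.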

[4] = read-out: Insulin-like growth factor-binding protein 1 (IGFBP1), IGFBP1 (gene 3484); assay: LTEA_HepaRG_IGFBP1: Life Technologies and Expression Analysis (LTEA) Assay for Insulin-like growth factor-binding protein 1 (IGFBP1) using HepaRG (AID 2283508)
How it was run: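 Differentiated human HepaRG cells in serum-free induction medium were exposed in duplicate for 48 h to eight concentrations, top 100 uM with half-log dilutions, in 0.5% DMSO. Transcript levels came from qRT-PCR normalised to ACTB, GAPDH and POLR2A, fitted bidirectionally against DMSO.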

[5] = read-out: Interleukin 6 (IL6), IL6 (gene 3569); assay: LTEA_HepaRG_IL6: Life Technologies and Expression Analysis (LTEA) Assay for Interleukin 6 (IL6) using HepaRG (AID 2283509)
How it was run: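 HepaRG cells exposed in duplicate for 48 h to eight half-log concentrations, top 100 uM, in 0.5% DMSO serum-free induction medium. mRNA measured by qRT-PCR, normalized to ACTB, GAPDH and POLR2A. Bidirectional fit versus DMSO.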

[6] = read-out: Interleukin 6 Receptor (IL6R), IL6R (gene 3570); assay: LTEA_HepaRG_IL6R: Life Technologies and Expression Analysis (LTEA) Assay for Interleukin 6 Receptor (IL6R) using HepaRG (AID 2283510);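 as to AC50: TaqMan qRT-PCR signal normalized to ACTB GAPDH and POLR2A housekeeping genes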
How it was run: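 Differentiated human HepaRG cells, plated 48 h then switched to serum-free induction medium, were dosed in duplicate for 48 h at eight half-log concentrations up to 100 uM in 0.5% DMSO. IL6R mRNA quantified by qRT-PCR, normalized to ACTB/GAPDH/POLR2A; bidirectional fit versus DMSO.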

[7] = read-out: Potassium channel subfamily K member 1 (KCNK1), KCNK1 (gene 3775); assay: LTEA_HepaRG_KCNK1: Life Technologies and Expression Analysis (LTEA) Assay for Potassium channel subfamily K member 1 (KCNK1) using HepaRG (AID 2283511)
How it was run: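 Differentiated HepaRG cells, 48 h exposure in serum-free induction medium with 0.5% DMSO; 8 concentrations, half-log from 100 uM, duplicate. KCNK1 mRNA by qRT-PCR, normalized to ACTB, GAPDH, POLR2A; bidirectional fit vs DMSO.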

[8] = read-out: Keratin 19 (KRT19), KRT19 (gene 3880); assay: LTEA_HepaRG_KRT19: Life Technologies and Expression Analysis (LTEA) Assay for Keratin 19 (KRT19) using HepaRG (AID 2283512)
How it was run: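 Differentiated human HepaRG cells, plated 48 h, were exposed in duplicate for 48 h in serum-free induction medium to eight half-log concentrations up to 100 uM in 0.5% DMSO. KRT19 mRNA was quantified by qRT-PCR, normalized to ACTB, GAPDH and POLR2A, and fitted bidirectionally versus DMSO.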

[9] = read-out: JUN Transcription Factor, JUN (gene 3725); assay: LTEA_HepaRG_JUN: Life Technologies and Expression Analysis (LTEA) Assay for JUN Transcription Factor using HepaRG (AID 2283513)
How it was run: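 Differentiated HepaRG cells were exposed to chemicals for 48 h in serum-free induction medium, 8 concentrations from 100 uM in half-log steps, 0.5% DMSO vehicle, in duplicate. JUN mRNA was quantified by TaqMan qRT-PCR, normalized to ACTB, GAPDH, POLR2A.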

[10] = read-out: Lipase C (LIPC), LIPC (gene 3990); assay: LTEA_HepaRG_LIPC: Life Technologies and Expression Analysis (LTEA) Assay for Lipase C (LIPC) using HepaRG (AID 2283514)
How it was run: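 HepaRG cells, 48 h after plating, treated in duplicate for 48 h in serum-free induction medium over 8 half-log concentrations from 100 uM, 0.5% DMSO. LIPC mRNA by TaqMan qRT-PCR normalized to ACTB/GAPDH/POLR2A; bidirectional fit versus DMSO.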

[11] = read-out: Lipoprotein lipase (LPL), LPL (gene 4023); assay: LTEA_HepaRG_LPL: Life Technologies and Expression Analysis (LTEA) Assay for Lipoprotein lipase (LPL) using HepaRG (AID 2283515)
How it was run: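 Differentiated HepaRG cells, plated 48 h, then exposed 48 h in serum-free induction medium to 8 concentrations (top 100 uM, half-log steps) in 0.5% DMSO, duplicate. LPL mRNA measured by qRT-PCR, normalized to ACTB, GAPDH and POLR2A.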

[12] = read-out: MicroRNA 122 (MIR122), gene 406906; assay: LTEA_HepaRG_MIR122: Life Technologies and Expression Analysis (LTEA) Assay for MicroRNA 122 (MIR122) using HepaRG (AID 2283516); also: the transcript read is the microRNA miR-122
How it was run: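 Differentiated human HepaRG cells were exposed 48 h in serum-free induction medium to eight half-log concentrations (top 100 uM, 0.5% DMSO). Transcript level was measured by TaqMan qRT-PCR, normalized to ACTB, GAPDH and POLR2A, and fitted bidirectionally versus DMSO.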

[13] = read-out: matrix metalloproteinase-10 (MMP10), MMP10 (gene 4319); assay: LTEA_HepaRG_MMP10: Life Technologies and Expression Analysis (LTEA) Assay for matrix metalloproteinase-10 (MMP10) using HepaRG (AID 2283517)
How it was run: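 Differentiated HepaRG cells in serum-free induction medium exposed 48 h in duplicate to 8-point half-log series up to 100 uM in 0.5% DMSO. mRNA quantified by qRT-PCR, normalised to ACTB, GAPDH, POLR2A; bidirectional fit versus DMSO.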

MYC, MYC (gene 4609) = assay: LTEA_HepaRG_MYC: Life Technologies and Expression Analysis (LTEA) Assay for MYC using HepaRG (AID 2283518)
How it was run: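 Differentiated human HepaRG cells, plated 48 h then switched to serum-free induction medium, were exposed in duplicate for 48 h to 8-point half-log series up to 100 uM in 0.5% DMSO. MYC mRNA measured by qRT-PCR, normalized to ACTB/GAPDH/POLR2A.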

[14] = read-out: matrix metalloproteinase-3 (MMP3), MMP3 (gene 4314); assay: LTEA_HepaRG_MMP3: Life Technologies and Expression Analysis (LTEA) Assay for matrix metalloproteinase-3 (MMP3) using HepaRG (AID 2283519)
How it was run: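 HepaRG cells (~100,000/well) in serum-free induction medium were dosed in duplicate for 48 h with an 8-point half-log series from 100 uM, 0.5% DMSO. MMP3 mRNA was quantified by Fluidigm TaqMan qRT-PCR, normalized to three housekeeping genes.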

[15] = read-out: Protein phosphatase 2A (PPP2R4), PTPA (gene 5524); assay: LTEA_HepaRG_PPP2R4: Life Technologies and Expression Analysis (LTEA) Assay for Protein phosphatase 2A (PPP2R4) using HepaRG (AID 2283522)
How it was run: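 Differentiated HepaRG cells in serum-free induction medium were exposed in duplicate for 48 h to eight concentrations, top 100 uM with half-log dilutions, in 0.5% DMSO. PPP2R4 mRNA was quantified by TaqMan qRT-PCR, normalized to ACTB, GAPDH and POLR2A.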

[16] = read-out: Phosphatase and tensin (PTEN), PTEN (gene 5728); assay: LTEA_HepaRG_PTEN: Life Technologies and Expression Analysis (LTEA) Assay for Phosphatase and tensin (PTEN) using HepaRG (AID 2283523)
How it was run: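 HepaRG cells, 48 h after plating, exposed in duplicate for 48 h in serum-free induction medium to 8 half-log concentrations up to 100 uM (0.5% DMSO). PTEN mRNA by qRT-PCR, normalized to ACTB, GAPDH, POLR2A; bidirectional fit versus DMSO.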

HGF (gene 3082) = assay: LTEA_HepaRG_HGF: Life Technologies and Expression Analysis (LTEA) Assay for Hepatocyte Growth Facto (HGF) using HepaRG (AID 2283505)
How it was run: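 Differentiated human HepaRG cells in serum-free induction medium were exposed in duplicate for 48 h to eight concentrations (top 100 uM, half-log steps, 0.5% DMSO). HGF mRNA was quantified by qRT-PCR, normalized to ACTB, GAPDH and POLR2A.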

[17] = read-out: Paternally Expressed 10 (PEG10), PEG10 (gene 23089); assay: LTEA_HepaRG_PEG10: Life Technologies and Expression Analysis (LTEA) Assay for Paternally Expressed 10 (PEG10) using HepaRG (AID 2283520)
How it was run: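 Differentiated HepaRG cells, plated 48 h then switched to serum-free induction medium, were exposed in duplicate for 48 h to eight half-log concentrations topping at 100 uM in 0.5% DMSO. PEG10 mRNA was quantified by TaqMan qRT-PCR, normalised to ACTB, GAPDH and POLR2A.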

[18] = read-out: Nuclear factor NF-kappa-B p105 subunit (Homo sapiens) (UniProt P19838); assay: LTEA_HepaRG_NFKB1: Life Technologies and Expression Analysis (LTEA) Assay for Nuclear Factor Kappa B Subunit 1 (NFKB1) using HepaRG (AID 2283521)
How it was run: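 Differentiated human HepaRG cells in serum-free induction medium with 0.5% DMSO were exposed for 48 h to eight half-log concentrations, top 100 uM, in duplicate. NFKB1 mRNA measured by Fluidigm TaqMan qRT-PCR, normalised to ACTB, GAPDH and POLR2A; bidirectional fit versus DMSO.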

Measured: AC50

Nuclear factor NF-kappa-B p105 subunit (Homo sapiens), sequence (P19838 whole entry, looked up): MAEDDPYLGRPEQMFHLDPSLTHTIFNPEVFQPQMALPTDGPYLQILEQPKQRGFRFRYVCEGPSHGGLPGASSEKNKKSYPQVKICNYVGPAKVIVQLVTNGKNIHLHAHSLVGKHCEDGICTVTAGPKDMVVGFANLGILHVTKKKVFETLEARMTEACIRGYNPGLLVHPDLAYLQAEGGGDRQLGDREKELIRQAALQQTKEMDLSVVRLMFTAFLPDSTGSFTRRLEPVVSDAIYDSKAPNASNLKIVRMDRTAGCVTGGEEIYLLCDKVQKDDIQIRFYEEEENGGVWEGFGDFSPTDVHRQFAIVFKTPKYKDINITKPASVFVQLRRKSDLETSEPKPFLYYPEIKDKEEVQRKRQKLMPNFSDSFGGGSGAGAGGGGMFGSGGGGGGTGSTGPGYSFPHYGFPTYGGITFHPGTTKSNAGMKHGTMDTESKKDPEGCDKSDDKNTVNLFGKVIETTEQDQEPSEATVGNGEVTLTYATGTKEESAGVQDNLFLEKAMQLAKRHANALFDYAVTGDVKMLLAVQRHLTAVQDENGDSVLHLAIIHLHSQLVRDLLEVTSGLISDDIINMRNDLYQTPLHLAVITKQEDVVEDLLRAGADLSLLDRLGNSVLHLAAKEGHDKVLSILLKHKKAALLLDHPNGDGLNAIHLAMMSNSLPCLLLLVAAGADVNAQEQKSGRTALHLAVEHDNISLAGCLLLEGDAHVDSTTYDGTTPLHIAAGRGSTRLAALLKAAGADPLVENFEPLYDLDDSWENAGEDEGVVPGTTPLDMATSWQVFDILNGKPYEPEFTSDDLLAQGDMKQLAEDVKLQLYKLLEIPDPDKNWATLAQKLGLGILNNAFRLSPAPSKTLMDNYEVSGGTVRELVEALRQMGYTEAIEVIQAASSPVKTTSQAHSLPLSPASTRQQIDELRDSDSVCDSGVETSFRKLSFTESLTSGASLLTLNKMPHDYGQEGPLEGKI

Cc1ccc(C)c(O)c1
inactive: [1] | [2] | [3] | [4] | [5] | [6] | [7] | [8] | [9] | [10] | [11] | [12] | [13] | MYC, MYC (gene 4609) | [14] | [15] | [16]

COC(=O)c1c(Cl)c(Cl)c(C(=O)OC)c(Cl)c1Cl
inactive: [1] | HGF (gene 3082) | [2] | [4] | [5] | [6] | [7] | [8] | [9] | [10] | [11] | [12] | [13] | MYC, MYC (gene 4609) | [14] | [17] | [18] | [15] | [16]

O=C(CCCCCCCCc1cccnc1)N1CCC(C=C(c2ccccc2)c2ccccc2)CC1
active: [1] 22.9 µM | HGF (gene 3082) 11.9 µM | [2] 16.5 µM | [4] 28.5 µM | [5] 22.6 µM | [7] 50 µM | [9] 28.5 µM | [10] 22.4 µM | [11] 12.8 µM | [13] 31.8 µM | MYC, MYC (gene 4609) 27.4 µM | [14] 86.8 µM | [17] 50 µM | [18] 31.4 µM | [15] 11.7 µM
inactive: [8] | [16]

O=C(O)c1cccc(N(Cc2cccnc2)c2ccc(OC(F)F)c(OC(F)F)c2)c1
active: [8] 24.6 µM | [13] 91.7 µM | [14] 80.4 µM | [17] 50 µM | [18] 0.576 µM
inactive: [1] | HGF (gene 3082) | [2] | [4] | [5] | [6] | [7] | [9] | [10] | [11] | [12] | MYC, MYC (gene 4609) | [15] | [16]

CN(C)c1ccc(Cc2ccc(N(C)C)cc2)cc1
active: [1] 88.4 µM | [2] 79.2 µM | [8] 40.8 µM | [10] 80.1 µM | [12] 50 µM | [14] 50 µM | [17] 37.3 µM
inactive: [3] | [4] | [5] | [7] | [9] | [11] | [13] | MYC, MYC (gene 4609) | [18] | [15] | [16]

CNS(=O)(=O)c1cc(C(=O)N2CCC(CCN3C4CCC3CC(n3c(C)nc5ccccc53)C4)(c3cccc(F)c3)CC2)c(Cl)cc1F (stereo not drawn)
active: [1] 23.5 µM | [2] 16.3 µM | [4] 30.5 µM | [8] 18.3 µM | [10] 30.1 µM | [11] 18.2 µM | [12] 18.8 µM | MYC, MYC (gene 4609) 26.1 µM
inactive: HGF (gene 3082) | [5] | [6] | [7] | [9] | [13] | [18] | [15] | [16]

CCOc1cccc(-n2cc(C(=O)N3CCN(c4cc(C(=O)O)c5ccccc5c4)CC3)nc2-c2ccc(C)cc2)c1
active: [1] 33.7 µM | [2] 26.6 µM | [5] 74.2 µM | [6] 68.9 µM | [8] 16.2 µM | [10] 31.3 µM | [11] 87.1 µM | [12] 30.4 µM | [15] 86.4 µM | [16] 79.2 µM
inactive: [3] | [7] | [9] | [13] | MYC, MYC (gene 4609) | [18]
